Reference: PubChem BioAssay
Activity calls are given as the source filed them.

Columns and labels:
[1] = biological target: Albumin (Bos taurus) (UniProt P02769); experiment: bovine serum albumin binders on microarray, profiling panel, artefact control for SMM control protein annotation, biochemical, small-molecule microarray, Alexa647 label, 635/667 nm fluorescence (AID 1118); settings: BSA-A647 binding, fluorescence 635 nm, higher = more signal;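 note: score merges 667 nm emission intensity and signal-to-noise per printed compound spot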
[2] = small-molecule microarray binders of probe aXIP, primary screen, biochemical, NeuroSMM set, 635/667 nm fluorescence (AID 1119); settings: higher = more signal, called active from +8 up or from −8 down;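 note: probe is the protein aXip251-270 applied at 1 µg/mL to compound-printed slides; binding of probe to printed compounds measured as 667 nm fluorescence plus signal to noise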
[3] = small-molecule binders of probe aNOTCH3, primary screen, biochemical, small-molecule microarray, 635/667 nm fluorescence (AID 1120); settings: higher = more signal;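 note: probe is a biotin-tagged antibody raised against NOTCH3 rather than NOTCH3 protein; score merges spot fluorescence near 667 nm with spot signal to noise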
[4] = small-molecule binders of probe aNOTCH2, primary screen, biochemical, small-molecule microarray, 635/667 nm fluorescence (AID 1121); settings: higher = more signal;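 note: score merges feature fluorescence read at 667 nm with its signal to noise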
[5] = biological target: Carbonic anhydrase 2 (Homo sapiens) (UniProt P00918); experiment: CAII small-molecule binders, profiling panel, biochemical, small-molecule microarray, Alexa647-labelled CAII (AID 1122); settings: CAII-A647 binding fluorescence, higher = more signal
[6] = COS7 lysate on small-molecule microarray, probe aHis, 635 nm (AID 1123); settings: COS7 cell lysate, fluorescence, higher = more signal;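 note: z-score combines 667nm fluorescence intensity with signal-to-noise per printed compound spot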
[7] = compound binding in COS7 lysate, probe aLAP1, primary screen, cell lysate, small-molecule microarray (AID 1124); settings: probe aLAP1, fluorescence, higher = more signal;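 note: lysate comes from COS7 cells expressing LAP1 and is applied at 0.3 µg/mL; score merges spot fluorescence near 667 nm with signal-to-noise over triplicate slides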
[8] = test system: Sam68 (KHDRBS1); experiment: Sam68 small-molecule binders, primary screen, biochemical, small-molecule microarray, 635 nm fluorescence (AID 1125); settings: small-molecule microarray binding, higher = more signal;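 note: score merges 667 nm channel intensity with signal to noise over triplicate slides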
[9] = test system: Chordin-like protein 2 (CHRDL2); experiment: CHRDL2 small-molecule binders, primary screen, biochemical, small-molecule microarray, 635 nm fluorescence (AID 1126); settings: small-molecule microarray binding, fluorescence 635 nm; higher = more signal;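 note: printed compound slides probed with Chrdl2 protein at 4 µg/mL for 1 h at 4 C; score merges 667 nm emission intensity with signal to noise over three replicate slides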
[10] = biological target: Concanavalin-A (Canavalia ensiformis) (UniProt P02866); experiment: ConA small-molecule binders, primary screen, artefact control for SMM control protein annotation, biochemical, small-molecule microarray, Alexa647 label, 635 nm (AID 1127); settings: ConA-A647 binding fluorescence, higher = more signal;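 note: z combines 667 nm emission intensity with signal-to-noise across three replicate slides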
Chain of Concanavalin-A (Canavalia ensiformis) (P02866 whole entry, looked up): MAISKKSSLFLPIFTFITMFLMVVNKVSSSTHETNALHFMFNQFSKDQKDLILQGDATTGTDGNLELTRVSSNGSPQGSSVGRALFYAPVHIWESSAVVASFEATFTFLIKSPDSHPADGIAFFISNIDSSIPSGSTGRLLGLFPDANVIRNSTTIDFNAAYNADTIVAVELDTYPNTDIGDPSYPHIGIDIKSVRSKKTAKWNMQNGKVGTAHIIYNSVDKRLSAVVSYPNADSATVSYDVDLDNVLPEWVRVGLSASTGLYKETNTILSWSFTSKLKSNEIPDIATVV

Chain of Albumin (Bos taurus) (P02769 whole entry, looked up): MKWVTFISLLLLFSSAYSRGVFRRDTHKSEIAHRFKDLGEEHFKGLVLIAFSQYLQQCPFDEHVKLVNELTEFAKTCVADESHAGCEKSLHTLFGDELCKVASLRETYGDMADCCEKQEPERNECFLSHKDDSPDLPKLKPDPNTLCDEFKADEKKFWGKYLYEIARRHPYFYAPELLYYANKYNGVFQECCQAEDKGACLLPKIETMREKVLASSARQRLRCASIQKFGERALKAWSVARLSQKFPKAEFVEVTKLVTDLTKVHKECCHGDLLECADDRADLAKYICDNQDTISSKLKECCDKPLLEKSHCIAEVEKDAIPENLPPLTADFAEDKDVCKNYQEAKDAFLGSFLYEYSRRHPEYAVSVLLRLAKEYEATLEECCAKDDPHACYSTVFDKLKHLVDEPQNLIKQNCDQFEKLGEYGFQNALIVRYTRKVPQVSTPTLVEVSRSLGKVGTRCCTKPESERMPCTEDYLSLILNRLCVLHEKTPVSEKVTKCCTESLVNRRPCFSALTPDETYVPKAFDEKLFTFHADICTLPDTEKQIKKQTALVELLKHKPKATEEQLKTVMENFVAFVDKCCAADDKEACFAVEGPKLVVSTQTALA

| Structure (SMILES) | composite z-score [1] | composite Z-score [2] | composite z-score [3] | composite z-score [4] | composite z-score [5] | composite z-score [6] | composite z-score [7] | composite z-score [8] | composite z-score [9] | composite z-score [10] |
| --- | --- | --- | --- | --- | --- | --- | --- | --- | --- | --- |
| C[N+](C)(C)CCCCCCNC(=O)[C@@H]1C[C@@H]2C(=O)N[C@@H](Cc3ccccc3)C(=O)N2[C@@H]1c1ccc(O)cc1 | 0.454 | 0.609 (inactive) | 0.325 | -0.126 | 0.524 | 0.955 | 0.385 | 1.29 | 1.39 | 1.12 |
| C#CCN([C@H](/C=C/C1CC1)[C@@H](O)Cc1ccccc1)[C@@H](Cc1ccccc1)C(=O)OC | -0.578 | -0.232 (inactive) | 0.15 | -0.164 | -0.179 | -0.485 | -0.454 | 0.0511 | 0.686 | -0.249 |
| COC(=O)C1(CC(C)C)C=C2C(=C(C(C)C)C(=O)C2C)CN1 (stereo not given) | -0.597 | 0.116 (inactive) | -0.0043 | -0.119 | 0.539 | 0.0678 | -0.463 | -0.923 | -0.699 | -2.07 |
| CC(C)C(=C=CC[C@@H](O)c1ccc(OCCO)cc1)CCO | 0.261 | -0.488 (inactive) | -0.0259 | -0.14 | 0.601 | 0.583 | -0.178 | 0.275 | 0.184 | 0.224 |
| Cc1ccccc1C(O)C1C=CC2C(=O)N(c3ccccc3)C(=O)C2N1Nc1ccccc1F (stereo not given) | 1.03 | 0.805 (inactive) | 0.195 | 0.161 | 0.77 | 3.01 | -0.0703 | 1.23 | -0.52 | 1.09 |
| C=CCN1C(=O)[C@]2(O[C@H](CCO)[C@@H]([Si](C)(C)c3ccc(OC)cc3)[C@@H]2C)c2ccccc21 | 0.482 | -0.291 (inactive) | -0.157 | -0.129 | 0.277 | 0.621 | -0.116 | -0.241 | -0.884 | 0.201 |
| C=CCC(OC(C)=O)[C@@H]1[C@@H](N(Cc2cc3ccccc3o2)C(=O)c2cccc3ccccc23)c2cc(OCCCO)ccc2N1C(=O)c1ccc2ccccc2c1 (stereo not given in full) | 0.163 | -0.73 (inactive) | -0.0647 | -0.0906 | 0.229 | 0.542 | -0.177 | -0.0368 | 0.556 | -0.259 |
| O=C1c2ccccc2[C@@]2(Cc3ccccc3N(Cc3ccccc3)C2=O)[C@H](c2ccc(CO)cc2)N1Cc1ccccc1 | -0.819 | 0.225 (inactive) | -0.132 | -0.125 | 0.19 | -0.137 | 0.407 | -0.42 | -0.845 | -0.571 |
| C=CCC(OC(C)=O)[C@@H]1[C@@H](N(Cc2ccc(-c3cccc(C(F)(F)F)c3)o2)C(=O)c2cccc3ccccc23)c2cc(OCCCO)ccc2N1C(=O)c1ccc2ccccc2c1 (stereo not given in full) | -0.119 | 0.115 (inactive) | 0.147 | -0.12 | 0.0138 | 0.289 | -0.278 | -0.351 | 0.31 | -0.0957 |
| CN(C)CCCC[C@@H]1NC(=O)[C@H]2C[C@@H](C(=O)NCc3ccc(F)cc3)[C@@H](c3ccc(O)cc3)N2C1=O | -0.734 | 1.79 (inactive) | -0.136 | -0.0423 | 0.757 | 2.25 | 0.0507 | 1.16 | 1.13 | 1.15 |
| COC(=O)Cn1c(C(=O)N(C)C)cc2c1C[C@H]1CN(C(=O)c3ccccc3)[C@@](Cc3ccc(OC)cc3)(C(=O)OC)[C@@H]21 | 0.938 | -0.945 (inactive) | 0.332 | -0.037 | 0.845 | 3.28 | -0.0169 | 1.08 | -0.108 | 0.812 |
| COc1ccc(NC(=O)O[C@H]2[C@H](OC(=O)Nc3ccc4c(c3)OCO4)[C@H](OC(=O)Nc3ccc4c(c3)OCO4)[C@@H](OC)O[C@@H]2CO)cc1 | -0.0357 | -0.102 (inactive) | 0.037 | -0.117 | 0.609 | 1.36 | 1.16 | 1.26 | 0.0872 | 1.02 |
